Measured values as given in article PMC4336329 (PLoS ONE, 2015).
Screen size: about 310,000 compounds; about 14,000 (4.5%) showed an effect of 50% or more. The effect is printed as a negative number. Only a selection was taken, and strong results are over-represented in it overall.

Biological target: human ether-à-go-go-related gene (hERG) potassium channel (human, UniProt Q12809)
Assay: primary screen, population patch clamp on CHO cells stably expressing hERG; higher = less effect of the substance
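Also: peak tail current of the secondary pulse compared with the same well before compound.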

Sequence of human ether-à-go-go-related gene (hERG) potassium channel (Q12809 whole entry, looked up): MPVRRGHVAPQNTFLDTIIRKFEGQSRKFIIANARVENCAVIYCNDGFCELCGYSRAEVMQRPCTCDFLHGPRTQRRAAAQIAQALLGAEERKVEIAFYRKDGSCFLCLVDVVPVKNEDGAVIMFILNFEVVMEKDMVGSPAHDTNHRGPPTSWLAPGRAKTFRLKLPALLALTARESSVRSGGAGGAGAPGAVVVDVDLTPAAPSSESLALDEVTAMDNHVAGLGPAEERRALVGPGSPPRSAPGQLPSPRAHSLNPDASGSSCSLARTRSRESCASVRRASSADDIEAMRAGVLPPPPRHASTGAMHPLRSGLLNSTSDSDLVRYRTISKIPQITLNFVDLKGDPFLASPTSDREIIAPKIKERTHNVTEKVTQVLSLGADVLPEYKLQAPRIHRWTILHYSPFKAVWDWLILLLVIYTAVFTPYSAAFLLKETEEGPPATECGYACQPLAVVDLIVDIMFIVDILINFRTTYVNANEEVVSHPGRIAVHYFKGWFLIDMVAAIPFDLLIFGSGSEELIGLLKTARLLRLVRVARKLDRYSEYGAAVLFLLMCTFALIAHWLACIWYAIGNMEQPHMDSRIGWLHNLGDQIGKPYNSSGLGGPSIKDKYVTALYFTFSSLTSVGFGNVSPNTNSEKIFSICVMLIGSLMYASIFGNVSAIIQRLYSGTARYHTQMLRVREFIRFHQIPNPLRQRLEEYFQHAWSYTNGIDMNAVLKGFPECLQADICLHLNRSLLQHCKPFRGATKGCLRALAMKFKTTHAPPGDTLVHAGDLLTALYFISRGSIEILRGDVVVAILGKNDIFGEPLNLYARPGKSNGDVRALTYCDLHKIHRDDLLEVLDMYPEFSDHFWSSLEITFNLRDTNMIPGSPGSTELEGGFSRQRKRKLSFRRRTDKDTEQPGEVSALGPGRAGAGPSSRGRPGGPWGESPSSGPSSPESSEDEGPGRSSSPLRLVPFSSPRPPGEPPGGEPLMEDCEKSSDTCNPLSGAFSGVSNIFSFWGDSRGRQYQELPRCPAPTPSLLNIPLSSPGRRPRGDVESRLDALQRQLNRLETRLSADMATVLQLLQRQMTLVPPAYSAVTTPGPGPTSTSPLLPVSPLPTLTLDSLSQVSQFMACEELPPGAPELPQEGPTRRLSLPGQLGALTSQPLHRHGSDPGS

Row | Structure (SMILES) | hERG current change (%, negative = inhibition) at 10uM
1 | CCCOc1ccc(C(=O)N(Cc2cccs2)C2CCS(=O)(=O)C2)cc1 (stereo not shown) | -8.87%
2 | CC(C)[C@H](NC(=O)c1ccco1)C(=O)NCc1ccccc1 | 25.1%
3 | COC(=O)c1ccc(NC(=O)CN2CCN(CCO)CC2)cc1.Cl | -5.29%
4 | Cc1ccc(C(=O)N/C(=C/c2ccc(-c3ccc(Br)cc3)o2)C(=O)NC2CCS(=O)(=O)C2)cc1 (stereo not shown) | -6.35%
5 | O=C(CNC(=O)c1ccccc1)OCc1cc(=O)n2cc(Br)ccc2n1 | -31.6%
6 | COc1ccccc1-n1c(SCC(=O)Nc2cccc3ccccc23)nc(O)cc1=O | 5.56%
7 | N=c1c2c3c(sc2nc2n1CCCCC2)CCCCC3 | -53%
8 | CCOc1ccccc1CN1CCC(CO)(CCOc2ccccc2)CC1 | -80.2%
9 | COc1ccc(CN2CCN(CCCc3ccccc3)C(CCO)C2)c(OC)c1 (stereo not shown) | -72.9%
10 | COc1cc2c(OC(C)=O)c3c(c(-c4ccc5c(c4)OCO5)c2cc1OC)C(=O)OC3 | 15.4%
11 | CCOc1cc(/C=N/NC(=O)CSc2cccc3cccnc23)ccc1O | 9.6%
12 | O=C(CN1CCN(C(=O)C2COc3ccccc3O2)CC1)Nc1ccccc1 (stereo not shown) | -66.2%
13 | COc1ccc(Nc2nnc(SCC3CCCO3)s2)cc1 (stereo not shown) | -5.7%
14 | Cc1ccc(OCC(O)Cn2c3ccccc3c3ccccc32)cc1 (stereo not shown) | 8.1%
15 | COc1cc(OC)c(OC)cc1CN1CCCC(C(=O)c2ccc3c(c2)OCO3)C1 (stereo not shown) | -67.1%
16 | CC(=O)N1CCN(S(=O)(=O)c2cccc(C(=O)NCCC3=CCCCC3)c2)CC1 | -8.54%
17 | O=C(NCCN1CCCCCC1)c1ccc(CS(=O)(=O)c2ccc(Br)cc2)o1 | -57.4%
18 | O=C(Nc1cccc(Cl)c1N1CCOCC1)c1ccco1 | -8.08%
19 | Nc1c2c(nc3ccccc13)N(C1CCCCC1)CC2 | -65.6%
20 | COc1ccccc1/C=C1\SC(=S)N(CCC(=O)NCCc2ccc(O)cc2)C1=O | 15.1%
21 | O=[N+]([O-])c1ccc(-n2nnnc2-c2ccccc2)c([N+](=O)[O-])c1 | 6.9%
22 | CCOCCCNC(=O)c1cn(CC)c2ccc(S(=O)(=O)N3CCC(C)CC3)cc2c1=O | -22.6%
23 | COc1ccc2c(Cl)c(-c3nnc(SCC(=O)c4ccccc4)n3C)sc2c1 | 8.28%

Row | Structure (SMILES) | hERG current change (%, negative = inhibition) at 10uM
24 | Cc1ccc(C(C(=O)NCc2ccco2)N(C(=O)Cc2cccs2)c2cccnc2)cc1 (stereo not shown) | 20.4%
25 | O=C(Nc1ccccc1C(F)(F)F)N1CCN(c2ccccn2)CC1 | 9.98%
26 | Cc1c(OCC(=O)NCCCN2CCOCC2)ccc2c1oc(=O)c1ccccc12 | -46.6%
27 | COC(=O)c1ccc(OCCN2CCCCCC2)cc1.O=C(O)C(=O)O | -1.51%
28 | COc1ccc2nc(NC(=O)Cn3cnc4c(=O)n(C)c(=O)n(C)c43)sc2c1 | -67.9%
29 | N#Cc1ccc(Oc2cc(C(F)(F)F)nc(-c3ccccn3)n2)cc1 | 5.26%
30 | CCN(CC)CC(=O)Nc1ccc(Cl)cc1C(=O)c1ccccc1 | -21.2%
31 | COc1cc2c(C(=O)N3CCN(C)CC3)c(C)n(-c3ccccc3)c2cc1Br | -54.7%
32 | O=C(N1CCN(c2ccc(F)cc2)CC1)C1(c2cccs2)CCOCC1 | -33%
33 | Cn1nc(C(=O)N2CCN(C(c3ccccc3)c3ccccc3)CC2)c2ccccc2c1=O | -35.2%
34 | O=C(NCc1ccccn1)C1CCN(Cc2cccc(OCc3ccccc3)c2)CC1.O=C(O)C(=O)O | -35.7%
35 | C/C=C/c1ccc(OCC(O)CN(C)Cc2ccc(SC)cc2)c(OC)c1.O=C(O)C(=O)O (stereo not shown) | -71.2%
36 | CN(c1ccc(OCC(=O)OCC(=O)Nc2ccc(F)cc2)cc1)S(=O)(=O)c1ccc(Cl)cc1 | -59.2%
37 | CCCCOc1ccc(C)cc1CN(CCO)CCO.Cl | 1.6%
38 | CC1(C)CC(=O)C=C(Nc2cc(-c3ccccc3)[nH]n2)C1 | -11.2%
39 | COc1ccc(OC2CCN(S(=O)(=O)c3ccccc3)CC2)cc1 | -11.6%
40 | CCc1cccc(NC(=S)N(CCOC)C(C)c2ccco2)c1 (stereo not shown) | -2.48%
41 | COCCOC(=O)c1c(C)oc2ccc(O)c(CN3CCC(C)CC3)c12 | -29.8%
42 | COc1ccc(Cl)cc1C(=O)CSc1nnnn1C1CCCCC1 | -4.88%
43 | O=C(Cc1ccccc1)N1CCN(C/C=C/c2ccccc2)CC1 | -19.5%
44 | O=C(Nc1cccc(Cl)c1)c1cnn2cccnc12 | 7.19%
45 | COc1ccc(S(=O)(=O)N2CCN(c3ccc4nnc(-c5ccc(F)cc5)n4n3)CC2)cc1 | -19.4%
46 | CCC(CC)C(=O)Nc1cc(C(=O)OC)ccc1C(=O)OC | -15.4%
